From PubChem BioAssay
Unmarked numbers belong to inactive results. The rule behind the calls is not given here.

What follows are compounds tested against Pantothenate synthetase (Mycobacterium tuberculosis (strain ATCC 25618 / H37Rv)) (UniProt P9WIL5) (assay: Recombinant Mtb pantothenate synthetase (PanC) inhibitors, coupled enzyme, confirmatory (AID 375;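 note: 0% = full reaction with vehicle and 100% = no enzyme background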)). Conditions: coupled enzyme assay; at 10 µM, active compounds read high.
Sequence of Pantothenate synthetase (Mycobacterium tuberculosis (strain ATCC 25618 / H37Rv)) (P9WIL5 whole entry, looked up): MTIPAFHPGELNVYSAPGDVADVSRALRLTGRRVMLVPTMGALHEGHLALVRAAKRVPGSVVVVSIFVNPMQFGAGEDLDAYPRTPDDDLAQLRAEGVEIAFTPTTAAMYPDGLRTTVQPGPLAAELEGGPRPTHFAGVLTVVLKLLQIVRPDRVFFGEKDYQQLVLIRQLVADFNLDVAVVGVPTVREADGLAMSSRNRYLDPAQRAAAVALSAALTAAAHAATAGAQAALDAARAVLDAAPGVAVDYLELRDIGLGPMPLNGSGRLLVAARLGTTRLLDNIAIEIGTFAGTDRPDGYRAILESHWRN

SMILES | inhibition
Cc1ccc(C2CC(c3cccc(Br)c3)Nc3nnnn32)cc1 (stereo not given) | 1%
O=S(=O)(c1cccc(-c2nnco2)c1)N1CCCC1 | 0%
C=CCn1c(SC(C)C(=O)NC2(C#N)CCCCC2)nnc1-c1ccc(OC)cc1 (stereo not given) | 5%
COCCCNC(=O)CC(NS(=O)(=O)c1ccc(Cl)cc1)c1ccco1 (stereo not given) | 0%
Cc1oc(-c2ccccc2F)nc1CS(=O)(=O)CC(=O)N1CCN(Cc2ccccc2)CC1 | 0%
COc1ccc(OCC(=O)N2CC3(C)CC2CC(C)(C)C3)cc1 (stereo not given) | 0%
CC1CCN(C(=O)Cn2cc3c(n2)CCCC3)CC1 | 0%
Cn1c(-c2ccccc2)cnc1SCc1nc2ccccc2c(=O)[nH]1 | 7%
CCCC(CCC)C(=O)NCCN1CCOCC1 | 0%
COc1cc(OC)c(NC(=O)c2ccco2)cc1Cl | 0%
Cc1cccc(Cn2c(SCCN3CCCCC3)nc3c2c(=O)[nH]c(=O)n3C)c1 | 0%
Cc1ccccc1-n1nnnc1SCC(=O)Nc1ccc(S(=O)(=O)N2CCCC2)cc1 | 0%
O=C(CNC1CCCCCC1)Nc1ccc(S(=O)(=O)NC2CC2)cc1 | 2%
Cn1cccc1Cc1nnc(SCC(=O)Nc2ccc(F)cc2F)n1-c1ccc(F)cc1 | 4%
COc1cc2[nH]c(=O)c(C(=O)NCCCN3CCCCC3)c(O)c2cc1OC | 3%
CC(=O)n1nc(-c2ccco2)nc1SCc1ccccc1 | 0%
O=C(NC1CCCCCC1)c1c(F)c(F)c(F)c(F)c1F | 4%
COc1ccc(S(=O)(=O)NC2CCCCC2)c(C)c1C | 4%
COc1cc(-c2c(C#N)c(N)nc3c2CCCC3)cc(OC)c1OC | 5%
COc1cc(C)c(N)cc1C(C)C | 2%

SMILES | inhibition
CC(C)N(C(=O)CSc1nnc(NC(=O)C2CCC2)s1)C(C)C | 0%
N#CCc1nc(CSc2nc3ccccc3s2)cs1 | 7%
Cc1cnn(Cc2ccccc2)c1N | 3%
COC(=O)CN1C(=O)CC(C)(C)S(=O)c2ccccc21 (stereo not given) | 0%
CCOC(=O)C(C(=O)OCC)C(C)C#CCN1CCCCC1 (stereo not given) | 4%
Cc1ccc(N(C)C(=O)N2CCN(c3ccccn3)CC2)cc1 | 0%
COc1ccc(N2CCN(C(=O)CSc3ncnc4c3cnn4-c3ccccc3C)CC2)cc1 | 0%
CCCCSc1nc(CCC)cc(=O)[nH]1 | 0%
COCCSc1nnc(NC(=O)Cc2ccccc2OC)s1 | 4%
COCCCNC(=O)c1ccccc1NS(=O)(=O)c1ccc(C)cc1 | 1%
CCSC1=C(C#N)C(c2ccccc2OC)CC(=O)N1 (stereo not given) | 4%
Cc1ccc(S(=O)(=O)N2CCN(C(=O)N3CCOCC3)C2c2ccc(N(C)C)cc2)cc1 (stereo not given) | 0%
CC(=O)C1=C(O)C(=O)N(Cc2ccco2)C1c1ccc2c(c1)OCO2 (stereo not given) | 3%
CCS(=O)(=O)NCCc1cc2c(OC)ccc(OC)c2[nH]c1=O | 3%
CCN(CC)C(=O)c1sc(NC(=O)c2ccco2)c(C#N)c1C | 15%
O=C(CCn1c(=O)sc2ccccc21)Nc1cccnc1 | 6%
CCOC(=O)[C@H](CCc1ccccc1)N[C@@H](C)C(=O)N1CCC[C@H]1C(=O)O | 0%
COCCNC(=O)C(c1ccc(C)o1)N(Cc1cccs1)C(=O)c1snc(C(N)=O)c1N (stereo not given) | 4%
Cc1cc(C)cc(N2CCCn3c2nc2c3c(=O)n(CCN3CCOCC3)c(=O)n2C)c1 | 7%
O=C(Nc1sccc1C(=O)NCc1ccco1)c1cccnc1 | 5%
